Experimental data as given in PubChem BioAssay (NCATS).
“And” between values parts separate entries of the source, which are not always exact repeats. Identical values can stand only once. Results filed as inconclusive are left out. The source made the active and inactive calls. Calls follow the shape of the dose curve; as a rule, active = well fitted curve in the direction sought with a large enough effect; inconclusive = small, poorly fitted or top-dose-only effect, or another doubt; inactive = no such curve, though single readings can be large; an effect the other way counts as inactive or inconclusive.

Experiments:
[1] = qHTS of pediatric cancer cell lines to identify multiple opportunities for drug repurposing: Primary screen for Rh30 cells (AID 1347107); also: series mostly up to about 46 µM; nearly all actives have a fitted effect of over 75% in size
Summary of the method: (§1)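 Cells (500-1,000/well) in growth media were settled 5 h at 37 degrees C, then given compounds for 48 h. Viability was read as CellTiter-Glo luminescence. Primary runs used MIPE at 11 points (0.78 nM-46 µM) and NPC at 8 points (0.59 nM-46 µM); follow-ups used 11 points.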

[2] = qHTS of pediatric cancer cell lines to identify multiple opportunities for drug repurposing: Primary screen for Rh41 cells (AID 1347108); also: nearly all actives have a fitted effect of over 70% in size; also: potency is read from the fitted curve at half-maximal effect
Summary of the method: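 CRCs from 8- or 11-point titrations (lowest final 0.59 nM NPC, 0.78 nM MIPE). Cell viability: CellTiter-Glo after 48 h incubation, 15 min room-temperature development, luminescence imaging.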

[3] = qHTS of pediatric cancer cell lines to identify multiple opportunities for drug repurposing: Confirmatory screen for NB1643 cells (AID 1347109); also: nearly all actives have a fitted effect of over 45% in size; also: potency is read from the fitted curve at half-maximal effect
Summary of the method: as §1

[4] = qHTS of pediatric cancer cell lines to identify multiple opportunities for drug repurposing: Confirmatory screen for A673 cells (AID 1347110);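 also: cells exposed to compound for 48 h before the viability read; nearly all actives have a fitted effect of over 65% in size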; also: potency is read from the fitted curve at half-maximal effect
Summary of the method: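 Concentration-response curves came straight from titrations: 11 points (0.78 nM to 46 µM) for MIPE and several concentrations (0.59 nM to 46 µM) for NPC in primary, 11 points in follow-up. Readout: ATP luminescence at 48 h.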

[5] = qHTS of pediatric cancer cell lines to identify multiple opportunities for drug repurposing: Confirmatory screen for BT-12 cells (AID 1347112); also: nearly all actives have a fitted effect of over 55% in size; also: potency is read from the fitted curve at half-maximal effect
Summary of the method: as §1

[6] = qHTS of pediatric cancer cell lines to identify multiple opportunities for drug repurposing: Confirmatory screen for LAN-5 cells (AID 1347113); also: nearly all actives have a fitted effect of over 65% in size; also: potency is read from the fitted curve at half-maximal effect
Summary of the method: as §1

[7] = qHTS of pediatric cancer cell lines to identify multiple opportunities for drug repurposing: Confirmatory screen for MG 63 (6-TG R) cells (AID 1347119); also: nearly all actives have a fitted effect of over 55% in size; also: potency is read from the fitted curve at half-maximal effect
Summary of the method: as §1

[8] = qHTS of pediatric cancer cell lines to identify multiple opportunities for drug repurposing: Confirmatory screen for control Hh wild type fibroblast cells (AID 1347121); also: nearly all actives have a fitted effect of over 70% in size; also: potency is read from the fitted curve at half-maximal effect
Summary of the method: as §1

[9] = qHTS of pediatric cancer cell lines to identify multiple opportunities for drug repurposing: Confirmatory screen for U-2 OS cells (AID 1347122); also: nearly all actives have a fitted effect of over 65% in size; also: potency is read from the fitted curve at half-maximal effect
Summary of the method: as §1

[10] = qHTS of pediatric cancer cell lines to identify multiple opportunities for drug repurposing: Confirmatory screen for Rh41 cells (AID 1347123);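 also: 48 h compound exposure; nearly all actives have a fitted effect of over 60% in size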; also: potency is read from the fitted curve at half-maximal effect
Summary of the method: as §1

[11] = qHTS of pediatric cancer cell lines to identify multiple opportunities for drug repurposing: Confirmatory screen for Rh18 cells (AID 1347125); also: nearly all actives have a fitted effect of over 55% in size; also: potency is read from the fitted curve at half-maximal effect
Summary of the method: as §1

[12] = qHTS of pediatric cancer cell lines to identify multiple opportunities for drug repurposing: Confirmatory screen for Rh30 cells (AID 1347126); also: nearly all actives have a fitted effect of over 55% in size; also: potency is read from the fitted curve at half-maximal effect
Summary of the method: as §1

[13] = qHTS of pediatric cancer cell lines to identify multiple opportunities for drug repurposing: Confirmatory screen for OHS-50 cells (AID 1347128); also: potency is read from the fitted curve at half-maximal effect
Summary of the method: as §1

[14] = target: N-terminal Xaa-Pro-Lys N-methyltransferase 1 (Homo sapiens) (UniProt Q9BV86); test: qHTS Assay for Inhibitors of N-terminal methyltransferase 1 (NTMT1): LOPAC validation of the NTMT1 SAHH-coupled ThioGlo3 Assay (AID 1347143);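 also: SAH from peptide methylation measured as thiol fluorescence via SAHH coupling and ThioGlo3; nearly all actives have a fitted effect of over 70% in size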; also: potency is read from the fitted curve at half-maximal effect
Summary of the method: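 In this qHTS pilot against the LOPAC set, 125nM NTMT1 met compounds tested at multiple concentrations, and fluorescence was normalized to background.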

[15] = qHTS of pediatric cancer cell lines to identify multiple opportunities for drug repurposing: Confirmatory screen for SK-N-MC cells (AID 1347111);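 also: cells exposed to compound for 48 h before the readout; nearly all actives have a fitted effect of over 70% in size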; also: potency is read from the fitted curve at half-maximal effect
Summary of the method: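 Metabolically active cells were quantified by ATP-dependent luminescence (CellTiter-Glo, 15 min at room temperature) following 48 h treatment. Cells had been plated at 500-1,000 per well and settled for 5 h beforehand.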

[16] = qHTS of pediatric cancer cell lines to identify multiple opportunities for drug repurposing: Confirmatory screen for NB-EBc1 cells (AID 1347115);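 also: cells exposed to compound for 48 h before the viability read; nearly all actives have a fitted effect of over 45% in size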; also: potency is read from the fitted curve at half-maximal effect
Summary of the method: as §1

[17] = qHTS of pediatric cancer cell lines to identify multiple opportunities for drug repurposing: Confirmatory screen for BT-37 cells (AID 1347117); also: nearly all actives have a fitted effect of over 55% in size; also: potency is read from the fitted curve at half-maximal effect
Summary of the method: as §1

[18] = qHTS of pediatric cancer cell lines to identify multiple opportunities for drug repurposing: Confirmatory screen for SK-N-SH cells (AID 1347129);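 also: potency is read from the fitted curve at half-maximal effect; cells exposed to compound for 48 h before viability read; nearly all actives have a fitted effect of over 60% in size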
Summary of the method: as §1

[19] = qHTS of pediatric cancer cell lines to identify multiple opportunities for drug repurposing: Confirmatory screen for SJ-GBM2 cells (AID 1347116); also: potency is read from the fitted curve at half-maximal effect; nearly all actives have a fitted effect of over 60% in size
Summary of the method: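 Viability measured as metabolically active cells via CellTiter-Glo luminescence following 48 hours of compound exposure, 11-point dilutions in confirmatory testing. 500-1,000 cells/well plated 5 hours before dosing; controls were DMSO and 2.3 µM bortezomib.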

[20] = target: Furin (Homo sapiens) (UniProt P09958); test: Furin counterscreen qHTS for Zika virus inhibitors (AID 1347149)
Summary of the method: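 Counterscreen measures cleavage of 2 microM BOC-RVRR-AMC, below its ~15 microM Km, by 5 nM full-length human furin at pH 7.0 after a 15-min compound preincubation. Inhibition derives from the 15-min fluorescence increase at 37C.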

Measured: Potency

N-terminal Xaa-Pro-Lys N-methyltransferase 1 (Homo sapiens), sequence (Q9BV86 whole entry, looked up): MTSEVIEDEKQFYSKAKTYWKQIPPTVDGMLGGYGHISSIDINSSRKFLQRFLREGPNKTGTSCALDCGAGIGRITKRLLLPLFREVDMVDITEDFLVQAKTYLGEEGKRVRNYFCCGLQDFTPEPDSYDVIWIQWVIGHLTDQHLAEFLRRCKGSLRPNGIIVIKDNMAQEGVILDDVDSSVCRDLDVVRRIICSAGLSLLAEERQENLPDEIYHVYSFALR
Furin (Homo sapiens), sequence (P09958 whole entry, looked up): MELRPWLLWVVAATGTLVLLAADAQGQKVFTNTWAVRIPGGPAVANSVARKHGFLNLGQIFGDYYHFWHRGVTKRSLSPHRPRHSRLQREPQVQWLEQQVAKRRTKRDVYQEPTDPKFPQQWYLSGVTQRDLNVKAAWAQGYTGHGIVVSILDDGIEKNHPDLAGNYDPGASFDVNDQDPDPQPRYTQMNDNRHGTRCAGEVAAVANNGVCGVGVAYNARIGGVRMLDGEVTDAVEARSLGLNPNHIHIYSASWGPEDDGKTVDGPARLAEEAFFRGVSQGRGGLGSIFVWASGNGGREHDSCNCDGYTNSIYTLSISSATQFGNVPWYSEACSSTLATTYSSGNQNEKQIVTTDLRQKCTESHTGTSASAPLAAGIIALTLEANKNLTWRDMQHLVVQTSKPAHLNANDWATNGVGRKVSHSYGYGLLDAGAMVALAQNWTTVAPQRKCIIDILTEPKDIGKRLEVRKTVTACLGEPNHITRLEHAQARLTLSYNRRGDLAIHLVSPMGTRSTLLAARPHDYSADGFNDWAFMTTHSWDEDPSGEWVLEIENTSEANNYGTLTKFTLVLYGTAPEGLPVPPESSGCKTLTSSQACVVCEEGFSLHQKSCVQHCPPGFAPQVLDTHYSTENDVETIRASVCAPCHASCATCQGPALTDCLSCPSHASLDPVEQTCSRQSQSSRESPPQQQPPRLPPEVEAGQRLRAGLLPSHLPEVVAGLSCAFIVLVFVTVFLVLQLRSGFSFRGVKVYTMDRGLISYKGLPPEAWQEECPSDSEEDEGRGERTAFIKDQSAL

CS(=O)(=O)Nc1ccc([N+](=O)[O-])cc1Oc1ccccc1
inactive: [1] | [2] | [3] | [4] | [5] | [6] | [8] | [9] | [11] | [12] | [13]
active: [7] 16500 nM | [10] 18500 nM

CCc1cccc2c3c([nH]c12)C(CC)(CC(=O)O)OCC3 (stereo not given)
inactive: [1] | [2] | [14]

NC(=O)NO
active: [4] 414 nM | [9] 23300 nM
inactive: [1] | [3] | [15] | [5] | [6] | [16] | [17] | [7] | [8] | [10] | [11] | [13]

CS(=O)(=O)CCNCc1ccc(-c2ccc3ncnc(Nc4ccc(OCc5cccc(F)c5)c(Cl)c4)c3c2)o1
active: [4] 20800 nM | [5] 13100 nM | [9] 20800 nM | [10] 8270 nM | [11] 14700 nM | [12] 14700 nM | [18] 23500 nM
inactive: [16]

O=C1c2c(O)ccc(O)c2C(=O)c2c(NCCNCCO)ccc(NCCNCCO)c21
active: [2] 4.18 µM and 9.44 µM | [3] 369 nM | [4] 147 nM | [15] 208 nM | [5] 1850 nM | [6] 165 nM | [16] 414 nM | [19] 2080 nM | [17] 261 nM | [7] 414 nM | [8] 14700 nM | [9] 5220 nM | [10] 465 nM | [11] 2610 nM | [12] 4140 nM | [13] 2330 nM | [18] 526 nM

CC(C)(C)C(=O)Oc1ccc(S(=O)(=O)Nc2ccccc2C(=O)NCC(=O)O)cc1
inactive: [1] | [2] | [20]

CC12CC3CC(C)(C1)CC(N)(C3)C2
inactive: [1] | [14]

Cc1ccc(-c2cc(C(F)(F)F)nn2-c2ccc(S(N)(=O)=O)cc2)cc1
inactive: [1] | [14]

CCOC(=O)Nc1ccc(NCc2ccc(F)cc2)nc1N
inactive: [1] | [2]
active: [14] 50100 nM

Cn1cnc2c1c(=O)[nH]c(=O)n2C
inactive: [1] | [14]

COC(=O)Nc1nc2ccc(C(=O)c3cccs3)cc2[nH]1
active: [3] 522 nM | [4] 147 nM | [15] 147 nM | [5] 522 nM | [6] 522 nM | [17] 329 nM | [7] 147 nM | [9] 208 nM | [13] 208 nM
inactive: [1] | [8] | [11] | [12]
